Bioassay records deposited in PubChem by National Center for Advancing Translational Sciences (NCATS).
An excerpt weighted towards active compounds, which were near 10% of everything screened.
12-hLO inh = 12-hLO (ALOX12) enzyme inhibition | purified 12-hLO, xylenol orange hydroperoxide absorbance | Potency, µM (highest dose often 57.1 µM), for the others: at the highest dose activity change, negative = inhibition, usual class: inhibitors | 150,000 tested, 0.12% active; further: potency means the concentration at half of the fitted maximal effect; nearly all actives have a fitted effect of over 55% in size
Target sequence (P18054 whole entry, looked up): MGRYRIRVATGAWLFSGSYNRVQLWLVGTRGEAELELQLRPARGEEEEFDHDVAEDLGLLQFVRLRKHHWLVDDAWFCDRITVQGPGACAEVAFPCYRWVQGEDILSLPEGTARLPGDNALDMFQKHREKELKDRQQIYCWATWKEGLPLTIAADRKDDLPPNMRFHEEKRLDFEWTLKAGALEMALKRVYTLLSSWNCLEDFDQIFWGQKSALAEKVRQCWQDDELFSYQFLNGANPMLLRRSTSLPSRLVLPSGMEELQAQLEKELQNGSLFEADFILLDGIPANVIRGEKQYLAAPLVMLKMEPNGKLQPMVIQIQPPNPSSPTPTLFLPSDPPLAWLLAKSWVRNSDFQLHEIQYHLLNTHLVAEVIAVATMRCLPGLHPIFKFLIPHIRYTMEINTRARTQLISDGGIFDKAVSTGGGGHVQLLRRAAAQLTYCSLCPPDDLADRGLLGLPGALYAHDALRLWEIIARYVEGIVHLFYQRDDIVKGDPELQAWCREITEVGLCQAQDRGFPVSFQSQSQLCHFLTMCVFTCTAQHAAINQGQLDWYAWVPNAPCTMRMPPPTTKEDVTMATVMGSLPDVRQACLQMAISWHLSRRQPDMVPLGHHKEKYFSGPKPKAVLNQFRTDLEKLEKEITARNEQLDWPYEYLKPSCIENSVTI
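Hydroperoxide formation by human 12-lipoxygenase from 40 uM arachidonic acid was followed colorimetrically via ferric-xylenol orange complex, using the 573/405 nm absorbance ratio. Enzyme concentration was 150 nM, with 30 min reaction at room temperature.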
GLA spleen mod = alpha-galactosidase A (human) modulation; P06280; human spleen homogenate, 4MU-alpha-Gal fluorescence, 40 min; Potency, µM (top dose mostly 80 µM), for the others: at the highest dose activity change, negative = inhibition, hits mostly inhibitors; 240,000 tested, 0.008% active; AID 2107;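 further: potency means the concentration at half of the fitted maximal effect; 0% = enzyme with vehicle and -100% = no enzyme basal signal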
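Human spleen homogenate (1 ug) as enzyme source, 4-methylumbelliferyl-alpha-D-galactopyranoside 1 mM final, citrate/phosphate pH 5.0 with 0.01% Tween-20. Compounds 40 min at 37C, NaOH/glycine stop; fluorescence Ex 365/Em 440, Hill-fit AC50.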
HPGD inh = inhibitors of human 15-hydroxyprostaglandin dehydrogenase (HPGD). P15428. purified HPGD, NADH fluorescence kinetic, PGE2 substrate. Potency, µM, without a hit: at the highest dose activity change, negative = inhibition, actives largely listed as inhibitors. 150,000 tested, 4.3% active. AID 894; active means well fitted inhibition curve with a large enough effect, not every such curve was filed as active; inconclusive means small, poorly fitted or top-dose-only effect, or another doubt; inactive means no such curve, though single readings can be large or run the other way; further: potency means the concentration at half of the fitted maximal effect
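NADH formation kinetics: reaction with 30 uM PGE2 and 1 mM NAD+ (final), 20 nM enzyme, Tris-HCl pH 8 with Tween 20, after 15 min compound preincubation at room temperature. Fluorescence change, last versus first of five reads.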
ALDH1A1 inh = blocks purified human ALDH1A1 activity; Potency, µM (titrated, usually from 75.3 µM), inactives show at the highest dose activity, negative = inhibition, most hits filed as inhibitors; P00352; AID 1030; Purified ALDH1A1, NADH fluorescence, propionaldehyde substrate; 220,000 tested, 7.3% active; active means well fitted inhibition curve with a large enough effect, not every such curve was filed as active; inconclusive means small, poorly fitted or top-dose-only effect, or another doubt; inactive means no such curve, though single readings can be large or run the other way;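 further: potency means the concentration at half of the fitted maximal effect; plate controls were no enzyme wells and a reference inhibitor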
PNC inhibitor = blocks assembly of the perinucleolar compartment | PC3M PTB-GFP, PNC prevalence imaging, 16 h; active compounds read low | activity change (PNC), negative = inhibition, % at 10 µM | 140,000 tested, 3.1% active | AID 2417;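 active means readout at or below -70, meaning at least 70% loss of cells showing the perinucleolar compartment, a nuclear body marking cancer cells; inconclusive means readout between -30 and a set limit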;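 further: plate controls were DMSO wells for no effect and camptothecin positive control wells for full effect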
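Compounds are pinned in duplicate onto adhered PC3M cells stably expressing GFP-tagged PTB and incubated 16 h at 37 C. Cells are then fixed, nuclei stained with Hoechst, and PNC-positive cells counted.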
GLA inh pH 4.5 = blocks human alpha-galactosidase A at pH 4.5. 230,000 tested, under 10 active. activity change, negative = inhibition, % at 105 µM. purified enzyme, 4-MU-alpha-Gal fluorescence, pH 4.5;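 further: 0% = full activity with enzyme and -100% = basal without enzyme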
The depositor's hits bear a star; ? = inconclusive; / = not tested or not shown; [ ] = dose if it differs, or a comment. Unless noted, the call rests on the fitted dose curve; in most records, active means well fitted curve in the direction sought with a large enough effect; inconclusive means small, poorly fitted or top-dose-only effect, or another doubt; inactive means no such curve, though single readings can be large; an effect the other way counts as inactive or inconclusive. Unless noted, on the % scale 0 is the no-effect control and ±100 the full control effect.

SMILES | 12-hLO inh | GLA spleen mod | HPGD inh | ALDH1A1 inh | PNC inhibitor | GLA inh pH 4.5
CCc1cc(C(=O)c2ccc(C)cc2)c(NC(=O)CCl)s1 | -5% | 6% | -16% | 2.5µM* | -10 | -3
CC(C)OC(=O)CC12CN3CN(C1)CC(CC(=O)OC(C)C)(C3)C2=O | -3% | 10% | -1% | 2.5µM* | ? | 3
CC(C)c1onc(C(=O)Nc2sc3c(c2C#N)CCC3)c1[N+](=O)[O-] | / | 2% | / | 13µM* | / | 2[21.1 µM]
CC(C)(C)c1ccc(/C([O-])=C(/C(=S)NCc2ccco2)[n+]2ccccc2)cc1 | -20% | 0% | -22% | 10µM* | 34 | 2
COc1ccc(OCCCC(=O)NCc2ccco2)cc1 | 5% | -1% | ? | 1% | 24 | -5
O=C1CC(c2ccco2)CC2=C1C=Nc1ccccc1N2 (configuration not stated) | -12% | 4% | -23% | 2µM* | ? | -6
Cc1nn(C)cc1CNCc1c(C(=O)N2CCCCC2)nc2c(C)cccn12 | / | -5% | / | ? | / | 8
O=Nc1ccc2oc(=O)ccc2c1 | -11% | 23% | 16µM* | 0.13µM* | / | -5
COC(=O)C1CSc2[nH]c(=O)sc2C1c1ccc(O)c(OC)c1 (configuration not stated) | -24% | -12% | ? | 2.5µM* | ? | -14
CN(Cc1ccco1)c1cc(-c2ccoc2)ncn1 | / | 4% | / | 25µM* | / | /
Nc1ccc2c(c1)C(=O)N(CC1CCCO1)C2=O (configuration not stated) | 8% | 4% | -5% | 8.9µM* | 27 | -5
C(=C\c1nc(-c2ccccc2)oc1Nc1ccc2ccccc2c1)/c1ccccc1 | 0% | 0% | -7% | 12% | / | -12
O=c1cc(CSc2ccccc2)[nH]c(=S)[nH]1 | 0% | -16% | -11% | 28µM* | -25 | 1
O=C(CSc1nnnn1C1CCCCC1)N1CCc2ccccc21 | -1% | 1% | -19% | -1% | -23 | 3
CCCc1cc(=O)[nH]c(Nc2ccc3c(c2)OCCO3)n1 | / | 0% | / | 13% | / | -2
CC(C)NCC(O)COc1ccc2c(c1)CCC2 (configuration not stated) | -2% | -8% | -5% | -5% | ? | 11
O=S(=O)(c1ccc(F)cc1)n1ccc2cccnc21 | 6% | 8% | -6% | 12% | -100* | -7
O=C(Nc1cccc(C(F)(F)F)c1)NC1CCCCC1 | -4% | -5% | -17% | 8% | 8 | -3
O=C(Cn1cnc2c(nnn2Cc2ccc(F)cc2)c1=O)NCc1ccccc1 | / | 14% | / | / | / | -9
N#CCCSC(=S)[C@H]1CCCC1=N | 0%[11.4 µM] | / | -8% | 4%[13.5 µM] | / | /
CN1CCN(Cc2nc3c(c(=O)n(C)c(=O)n3C)n2CCCc2ccccc2)CC1 | 9% | 2% | -24% | 5.6µM* | -18 | 0
COc1ccc(C(OCCN2CCC[C@@H](C(=O)O)C2)(c2ccc(OC)cc2)c2ccc(OC)cc2)cc1 | -1% | -1% | -1% | 4% | / | -4
Cc1cc2oc(C(=O)Nc3ccc(S(=O)(=O)Nc4nccs4)cc3)cc(=O)c2cc1Cl | 1% | -2% | 32µM* | -16% | 32 | -10
CCc1ccc(NC(=S)NC(=O)CC(C)C)cc1 | -11% | -6% | ? | 13% | 35 | 6
Cc1cc(C)cc(C(=O)N2CC(=O)Nc3ccccc32)c1 | -3% | -1% | -27% | ? | -80* | 7
SMILES | 12-hLO inh | GLA spleen mod | HPGD inh | ALDH1A1 inh | PNC inhibitor | GLA inh pH 4.5
Cc1sc(N)c(C(=O)c2cccc(C(F)(F)F)c2)c1C | -17% | 5% | -22% | ? | / | 1
COc1ccc(NC(=O)/C(=C\c2cc(OC)c(OC)cc2[N+](=O)[O-])NC(=O)c2ccccc2)cc1 | 7% | 6% | 32µM* | -6% | 20 | -5
O=C1/C(=C/c2ccccc2)Nc2ccccc21 | 8% | 1% | 18µM* | -8% | 25 | 4
O=C(CN1CCN(Cc2ccccc2)CC1)Nc1ccc(N2CCOCC2)cc1 | / | 5% | / | -3% | / | -14
CN(C)CCNC(=O)C(c1ccccc1)c1ccccc1 | / | 6% | / | / | / | -11
COc1ccc(N2C(=O)CC(N3CCN(S(=O)(=O)c4cc(C)ccc4C)CC3)C2=O)cc1 (configuration not stated) | / | 4% | / | -2% | / | 5
Cc1ccc(SCC2(O)CCN(S(=O)(=O)c3ccc(Cl)cc3)CC2)cc1 | -21% | 4% | -9% | ? | -100* | -2
C[C@@]12CCC(=O)C=C1CC[C@H]1[C@@H]2[C@@H](O)C[C@]2(C)[C@@H]1CC[C@@]2(O)C(=O)CO | 5%[11.4 µM] | / | / | / | / | /
O=C(CCCOc1ccccc1)NC(=S)Nc1ccccc1 | / | -6% | / | 10µM* | / | 7
CCOc1cc(/C=C2/SC(=S)N(CC3CCCO3)C2=O)ccc1O (configuration not stated) | / | -6% | / | 0.45µM* | / | -10
Cc1ccc(OCC(=O)c2cc(C)n(CC(F)(F)F)c2C)c([N+](=O)[O-])n1 | / | -4% | / | 20µM* | / | 3
CC(=O)c1ccc(NC(=O)CC23CC4CC(C2)CC(n2nnc(C)n2)(C4)C3)cc1 | / | 2% | / | -5% | / | -6
CCCC1OC2CC3C4CCC5=CC(=O)C=CC5(C)C4C(O)CC3(C)[C@]2(C(=O)CO)O1 (some centres not stated) | -5% | 8% | -8% | -3% | / | 3
C/C(CC(=O)Nc1ccccn1)=N\NC(=O)c1ccccc1 | -2% | 8% | -1% | 9% | 12 | 2
CC(C)c1ccc(NC(=O)CCNS(=O)(=O)c2cccc3nonc23)cc1 | 1% | -2% | -26% | 25µM* | -100* | 1
CC(C)(C)C(=O)OCC(=O)C1CCC2C3CCC4=CC(=O)CCC4(C)C3CCC12C (configuration not stated) | -1%[0.00818 µM] | -9% | -9% | 2% | / | -5
